Laboratory results as given in PubChem BioAssay (NCATS).
Results filed as inconclusive are left out. Where a call stands in place of a potency, no number is given. A number with no mark means an inactive call. Active and inactive are the calls of the source. The call rests on the fitted dose curve; in most records, active means well fitted curve in the direction sought with a large enough effect; inconclusive means small, poorly fitted or top-dose-only effect, or another doubt; inactive means no such curve, though single readings can be large; an effect the other way counts as inactive or inconclusive.

Columns and labels:
[1] = OV-SAHO Cancer Cell Toxicity qHTS against the NCATS CANVASS Library (AID 1347348); conditions: OV-SAHO viability, CellTiter-Glo luminescence, 72 h; series mostly up to 38.3 µM; further: nearly all actives have a fitted effect of over 55% in size; further: potency means the concentration at half of the fitted maximal effect
Summary of the method: (§1)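 1000 cells/well; 4 h settle; 11-pnt titration; 72 h, 37 degrees C, 5% CO2; CellTiter-Glo, 15min RT; luminescence read.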

[2] = U-118MG Cancer Cell Toxicity qHTS against the NCATS CANVASS Library (AID 1347351); conditions: U-118MG viability, CellTiter-Glo luminescence, 72 h; series mostly up to 38.3 µM; further: potency means the concentration at half of the fitted maximal effect
Summary of the method: as §1

[3] = HEK-293 Cancer Cell Toxicity qHTS against the NCATS CANVASS Library (AID 1347355); conditions: HEK-293 viability, CellTiter-Glo luminescence, 72 h; series mostly up to 46.1 µM; further: nearly all actives have a fitted effect of over 65% in size; further: potency means the concentration at half of the fitted maximal effect
Summary of the method: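 1000 cells/well, 4 h pre-incubation 37 °C/5% CO2; 11-pnt titration; 72 h; CellTiter-Glo 15 min RT, luminescence.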

[4] = HPAF-II 18hr Apoptosis Induction qHTS against the NCATS CANVASS Library (AID 1347360); conditions: HPAF-II caspase-3/7 luminescence; series mostly up to 46.1 µM
Summary of the method: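 Caspase-3/7 activation was measured with luminescent Caspase-Glo 3/7 reagent (15 min, RT) in HPAF-II cancer cells (500 cells/well). Before detection, cells had been treated for 18 h at 37 C with compounds (11 points).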

[5] = target: Nuclear receptor subfamily 1 group I member 3 (Homo sapiens) (UniProt Q14994); test: qHTS for Constitutive Androstane Receptor (CAR) Agonist screened against the NCATS CANVASS Library (AID 1347373); conditions: HepG2-hCAR-CYP2B6 luciferase reporter, ONE-Glo luminescence; series mostly up to 46.1 µM;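 further: every well also contained 1.5 µM PK11195 alongside the test compound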
Sequence of Nuclear receptor subfamily 1 group I member 3 (Homo sapiens) (Q14994 whole entry, looked up): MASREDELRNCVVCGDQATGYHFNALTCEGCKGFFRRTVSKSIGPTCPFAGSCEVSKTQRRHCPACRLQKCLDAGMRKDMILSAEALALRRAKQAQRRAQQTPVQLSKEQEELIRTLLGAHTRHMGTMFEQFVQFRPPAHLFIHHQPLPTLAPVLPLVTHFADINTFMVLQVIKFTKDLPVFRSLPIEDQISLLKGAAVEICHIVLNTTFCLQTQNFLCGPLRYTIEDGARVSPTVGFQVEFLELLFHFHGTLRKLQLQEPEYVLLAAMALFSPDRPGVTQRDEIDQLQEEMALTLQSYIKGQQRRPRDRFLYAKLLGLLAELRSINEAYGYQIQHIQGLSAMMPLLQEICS
Summary of the method: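 Luciferase read-out (ONE-Glo, 30 min RT) of CYP2B6-2.2kb promoter activity in double-stable HepG2-hCAR cells after 24hr compound exposure with 1.5uM PK11195 present; viability measured first by CellTiter-Fluor.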

[6] = qHTS for Hypoxia signaling pathway (HIF-1) agonists against the NCATS CANVASS Library (AID 1347375); conditions: HRE-bla ME-180 cells, HIF-1 beta-lactamase reporter, 17 h; series mostly up to 38.3 µM; further: potency means the concentration at half of the fitted maximal effect
Summary of the method: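 Read-out: beta-lactamase FRET (CCF4-AM, ex 405, em 460 and 530 nm) after 2 h at room temperature. ME-180 cells stably carrying HRE-bla were treated 17 h at 37C with compounds in an 11-point concentration series.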

[7] = qHTS for H2AX Agonists against the NCATS CANVASS Library (AID 1347378); conditions: CHO-K1 H2AX phosphorylation, HTRF TR-FRET, 3 h; series mostly up to 76.9 µM; further: potency means the concentration at half of the fitted maximal effect
Summary of the method: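 Phospho-H2AX (S139) in CHO-K1 lysates measured by HTRF, reported as 665/615 nm emission ratio after 24 hr antibody incubation at room temperature. Cells were first treated with a compound series for 3 hr at 37C (0.76% DMSO final).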

[8] = qHTS for Inflammasome Signaling Inhibitors: IL-1-beta AlphaLISA screen against the NCATS CANVASS Library (AID 1347379); conditions: THP-1 LPS/ATP, IL-1B AlphaLISA secretion, 16 h; series mostly up to 57.5 µM;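 further: human THP-1 cells primed with LPS then triggered with ATP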
Summary of the method: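 THP-1, 1 hr compound pre-incubation, then LPS 250 ng/mL + ATP 1.25 mM (final); 16 hr total with compound; IL-1B AlphaLISA, ex 680/em 615 nm; 11-point qHTS, up to 57.5 uM final.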

[9] = Cytotoxicity qHTS for assessment of Hepg2 cells membrane integrity screened against the NCATS CANVASS Library (AID 1347387); conditions: HepG2 LDH release (CytoTox-ONE) fluorescence, 5 h; series mostly up to 46.1 µM
Summary of the method: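 LDH release read by fluorescence (560 nm ex/590 nm em) after CytoTox-ONE addition and 10 min RT; signal tracks lysed cells. HepG2, 2000 cells/well, plated overnight; compound 5 hr, 37C, 5% CO2, final 0.59 nM - 46 uM, 11 points.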

[10] = qHTS for Activators of p53 Stress Response Pathway screened against the NCATS CANVASS Library (AID 1347388); conditions: p53RE-bla HCT-116, beta-lactamase reporter, 16 h; series mostly up to 46.1 µM
Summary of the method: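 p53RE-bla HCT-116 cells (4000/well) were plated 5 h at 37C, exposed to compounds for 16 h at 37C over an 11-point concentration series, then loaded with CCF4 for 2 h at room temperature; 460/530 nm emission ratio read.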

[11] = qHTS assay for small molecule disruptors of mitochondrial membrane potential screened against the NCATS CANVASS Library (AID 1347389); conditions: HepG2 mitochondrial membrane potential, m-MPI red/green ratio, 1.5 h; series mostly up to 46.1 µM; further: nearly all actives have a fitted effect of over 60% in size; further: potency means the concentration at half of the fitted maximal effect
Summary of the method: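 Red/green fluorescence ratio read-out: J-aggregates ex 540/em 590 nm, monomers ex 490/em 535 nm. HepG2, 1 hr compound treatment, then 30 min Mito-MPS dye at 37C. 11-pt qHTS concentration series.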

[12] = Secretion counterscreen for inhibitors of the SERCaMP assay screened against the NCATS CANVASS Library (AID 1347390); conditions: SH-SY5Y constitutive GLuc secretion, luminescence, 20 h; series mostly up to 76.6 µM;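 further: light from luciferase secreted into medium read as a measure of general secretion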; further: potency means the concentration at half of the fitted maximal effect
Summary of the method: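 Counterscreen for secretory-pathway interference: after 4 h attachment, SH-SY5Y-GLuc cells were exposed 20 hours to compounds (final 0.001 - 77 uM), then coelenterazine added and GLuc luminescence recorded; Brefeldin A served as control.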

[13] = qHTS for activators of dead-cell proteases activity screened against the NCATS CANVASS Library (AID 1347392); conditions: HepG2 cytotoxicity, dead-cell protease luminescence, 5 h; series mostly up to 46.1 µM;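 further: luminescence from protease leaking out of membrane-damaged cells cleaving impermeant substrate; rising signal means more cytotoxicity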
Summary of the method: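 Cytotoxicity in HepG2 cells was assessed by released protease cleaving AAF-aminoluciferin, with luminescence as signal. Exposure lasted 5 h at 37C across an 11-point series.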

[14] = qHTS for inhibitors of ER calcium dysfunction: SERCaMP assay screened against the NCATS CANVASS Library (AID 1347393); conditions: SH-SY5Y GLuc-SERCaMP (Gaussia luciferase released on ER calcium loss) secretion, thapsigargin, luminescence; series mostly up to 76.6 µM; further: nearly all actives have a fitted effect of over 40% in size; further: potency means the concentration at half of the fitted maximal effect
Summary of the method: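 qHTS in SH-SY5Y reporter cells: 16 h compound pretreatment, 4 h thapsigargin, then secreted Gaussia luciferase measured by luminescence.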

[15] = Viability qHTS for inhibitors of the SERCaMP assay screened against the NCATS CANVASS Library (AID 1347400); conditions: SH-SY5Y SERCaMP cells viability, CellTiter-Glo, 48 h; series mostly up to 92.2 µM; further: nearly all actives have a fitted effect of over 70% in size; further: potency means the concentration at half of the fitted maximal effect
Summary of the method: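 CellTiter-Glo luminescence readout after 48 h compound exposure (11-pnt qHTS series) of SH-SY5Y-GLuc SERCaMP MJH297 cells seeded at 1000 cells/well; bortezomib positive control.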

[16] = Redox Reaction Profiling qHTS: Assay Interference Panel against the NCATS CANVASS Library (AID 1347401); conditions: resazurin-DTT redox cycling, fluorescence, 15 min; series mostly up to 57.1 µM
Summary of the method: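 Quantitative HTS over an 11-point series was run in HEPES pH 7.3 with 50 mM NaCl, 200 uM DTT and 5 uM resazurin. Initial and 15-min resorufin fluorescence readings were taken.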

[17] = KB-3-1 Cancer Cell Toxicity qHTS against the NCATS CANVASS Library (AID 1347366); conditions: KB-3-1 viability, CellTiter-Glo luminescence, 72 h; series mostly up to 46.1 µM; further: nearly all actives have a fitted effect of over 75% in size; further: potency means the concentration at half of the fitted maximal effect
Summary of the method: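 CellTiter-Glo luminescence measured viability after 72 h at 37C. KB-3-1 cells were seeded at 500 per well in DMEM/10% FBS.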

Row | SMILES | Potency [1] | Potency [2] | Potency [3] | Potency [4] | outcome [5] | Potency [6] | Potency [7] | Potency [8] | outcome [9] | Potency [10] | Potency [11] | Potency [12] | Potency [13] | Potency [14] | Potency [15] | Potency [16] | Potency [17]
1 | Oc1ccc(/C=C2/c3cc(O)cc(O)c3C(c3ccc(O)cc3)[C@H]2c2cc(O)cc(O)c2)cc1 (stereo not given in full) | 14.9 µM (active) | inactive | inactive | inactive | inactive | inactive | inactive | inactive | inactive | inactive | inactive | inactive | inactive | inactive | inactive | inactive | –
2 | CC1=CC2=C[C@H](C)C[C@@]23OC(=C(C)C3=O)CC(C)(C)/C=C/C1=O | 2.11 µM (active) | 0.749 µM (active) | 0.526 µM (active) | inactive | inactive | 5.29 µM (active) | 1.72 µM (active) | 1.09 µM (active) | – | inactive | 5.24 µM (active) | 1.93 µM (active) | – | inactive | 1.52 µM (active) | inactive | 2.64 µM (active)
3 | CCCCCCCCCCCCCCCC(=O)OC/C=C(\C)CCCC(C)CC(C)C(C)C (stereo not given) | inactive | inactive | inactive | inactive | inactive | inactive | inactive | inactive | inactive | inactive | inactive | inactive | inactive | inactive | inactive | inactive | inactive
4 | C/C(=C\[C@H](C)C(=O)CCCC1CC(=O)NC(=O)C1)[C@@H]1OC(=O)/C=C/CC/C=C/C[C@@H](O)[C@@H]1C | 2.98 µM (active) | – | 1.87 µM (active) | inactive | inactive | inactive | – | 9.68 µM (active) | inactive | inactive | inactive | 3.84 µM (active) | inactive | inactive | 5.38 µM (active) | – | 14.8 µM (active)
5 | CO[C@H]1/C=C/CC[C@@H](S[C@@H]2O[C@H](CO)[C@@H](O)[C@H](O)[C@H]2O)CC(=O)O[C@@H](/C(C)=C/[C@H](C)C(=O)CCCC2CC(=O)NC(=O)C2)[C@@H](C)[C@@H]1O | 3.75 µM (active) | – | 1.87 µM (active) | inactive | – | inactive | – | 30.6 µM (active) | inactive | inactive | inactive | 7.67 µM (active) | inactive | inactive | 12 µM (active) | – | 20.9 µM (active)
6 | C=CC(C)(C)C(=O)[C@@H](C)[C@@H]1CC[C@](C)(C=C)O1 | inactive | inactive | inactive | inactive | inactive | inactive | inactive | inactive | inactive | inactive | inactive | inactive | inactive | inactive | inactive | – | inactive
7 | C/C(=C\[C@H](C)C(=O)CCCC1CC(=O)NC(=O)C1)C(O)[C@@H](C)[C@H](O)C/C=C/CC/C=C/C(=O)O (stereo not given in full) | inactive | inactive | inactive | – | inactive | inactive | inactive | inactive | inactive | inactive | inactive | inactive | inactive | inactive | inactive | – | inactive
8 | CCCCCCC[C@@H](C/C=C/CCC(=O)NCCc1c[nH]c2ccccc12)OC | inactive | inactive | – | – | inactive | inactive | inactive | inactive | inactive | inactive | – | inactive | inactive | 34.3 µM (active) | inactive | inactive | inactive
9 | O=C1CC(c2cc(O)cc(O)c2)Oc2cc(O)ccc21 (stereo not given) | inactive | inactive | – | inactive | inactive | inactive | – | inactive | inactive | inactive | 7.41 µM (active) | – | inactive | 8.6 µM (active) | – | inactive | inactive
10 | CCCCCC[C@H](CCCCC[C@@H](O)C(N)=O)OC(=O)[C@@H]1CC=CN1C(=O)c1ccccc1O | – | inactive | inactive | inactive | inactive | inactive | inactive | inactive | inactive | inactive | inactive | inactive | inactive | inactive | inactive | inactive | inactive
11 | CC12C[C@]3(O)O[C@@H](O1)[C@]1(COC(=O)c4ccccc4)[C@@H]3CC21OC1OC(CO)C(O)C(O)C1O (stereo not given in full) | inactive | inactive | inactive | inactive | inactive | inactive | inactive | inactive | inactive | inactive | inactive | – | inactive | – | inactive | inactive | inactive
12 | Oc1ccc(C2c3c(O)cc(O)cc3[C@@H]3C(c4ccc(O)cc4)c4c(O)cc(O)cc4[C@H]23)cc1 (stereo not given in full) | inactive | inactive | inactive | inactive | inactive | inactive | inactive | inactive | inactive | – | – | inactive | inactive | inactive | inactive | inactive | inactive
13 | CC1(C)C=Cc2c(ccc3c2OC[C@@H](c2ccc(O)cc2O)C3)O1 | inactive | inactive | inactive | inactive | – | inactive | inactive | inactive | inactive | inactive | 14.8 µM (active) | inactive | inactive | 30.5 µM (active) | inactive | inactive | inactive
14 | CC(=O)[C@@H]1[C@@H](O)C[C@H]2[C@]3(C)CC[C@H]4C(C)(C)CCC[C@]4(CO)[C@H]3C[C@H]3OC(=O)[C@@H]1[C@@]32C | inactive | inactive | – | – | inactive | inactive | inactive | inactive | inactive | inactive | inactive | inactive | inactive | 38.4 µM (active) | inactive | inactive | inactive
